From PubChem BioAssay (NCI) come the findings set out here.

Where “and” joins values, the source holds several entries; their conditions need not be identical. Equal values may be shown once. The panel holds about 83,000 compounds, 20% with a hit somewhere; the sample as a whole holds those more often.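 Note: values are percent growth. 100 is the growth of untreated cells, values between 100 and 0 indicate rising inhibition; between -100 and 0 indicates cell death.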 A number with no mark means an inactive call. Calls of active or inactive are those of the source. How the source made its calls: active means growth percent below 10; inactive means the rest.

This test concerns MDA-MB-468 breast. Nature of the test: NCI-60 one-dose screen, 48 h (100 = growth as untreated, 0 = no growth, -100 = all killed). As to conditions: 10 µM unless noted.
Consider `COc1ccc(C(=O)c2cc(OC)c(OC)c(OC)c2)cc1/C=C/C(=O)c1ccc(F)cc1`, for which the growth was 90.4%.
With `C[n+]1ccc(CCc2c[nH]c3ccccc23)cc1` the figure was 14.4%; with `O=C(O)c1nc(-c2ccccc2)oc1N1CCOCC1`, 99.8%.
With `CN(C)c1ccc(Nc2cc(-c3cccc(OC(F)(F)F)c3)nc3ccc(N4CCCC4)cc23)cc1` the figure was -48.1% (active).
`CC1=NN(c2cccc(Cl)c2)C(=O)/C1=C\c1cn(-c2nc(N3CCOCC3)nc(N3CCOCC3)n2)c2ccccc12`: the growth was 95.9%.
With `COc1ccc(S(=O)(=O)NCCNc2nccc(-c3c(-c4cccc([N+](=O)[O-])c4)nc4sccn34)n2)cc1`, the growth was 69.7%.
With `CC1OS(=O)OC1C` (stereo not given) the figure was 96.4% and 96.2%; with `Cc1ncc([N+](=O)[O-])n1CCOc1ccc(C(=O)/C=C/c2ccc(C(F)(F)F)cc2)cc1`, 71.3%.
In the case of `O=c1[nH]c(=O)n(C2OC(CO)C(O)C2O)cc1I` (stereo not given), the growth was 102% and 123%.
In the case of `Cc1ccc2nc3nc4ccc[nH]c4cc3c2c1`, the growth is -57.7% (active).
Take `COC1C/C(=N\O)C2OC(c3ccccc3)OCC2O1` (stereo not given): the growth is 105%.
Turning to `Cc1ccc2c(c1)C(C)Cc1c(ncnc1-n1cnc3cc(C)ccc31)N2C` (stereo not given), the growth is 9.76% (active).
With `O=C(c1ccc(O)c(C(=O)N2Cc3ccc(OCCC[P+](c4ccccc4)(c4ccccc4)c4ccccc4)cc3C2)c1)N1Cc2cccc(F)c2C1` the figure was 2.97% (active); with `NC(N)=Nc1ccc(Oc2cccc(NC(N)=Nc3ccc(Br)cc3)c2)cn1`, 8.74% (active).
For `CC(C)c1ccc(/C=N/N=C(N)N)cc1`, the growth is 35.3%.
The value for `CN1CCN(Cc2ccc(NC(=O)c3cncc(C#Cc4nc(N)nc5[nH]ncc45)c3)cc2C(F)(F)F)CC1` was 35.1%.
With `O=C(NCCCNc1cc(-c2cn(-c3ccccc3)nc2-c2cccc(O)c2)ccn1)Nc1cccc(C(F)(F)F)c1` the figure was 11.2%.
The value for `COc1cc([C@H]2OC[C@H]3[C@@H]2CO[C@@H]3c2ccc(O)c(OC)c2)ccc1O` was 100%; that for `OC(CNc1ccnc2cc(Cl)ccc12)CNc1ccnc2cc(Cl)ccc12` was -67.9% (active).
Consider `Cc1cc(OCc2ccc(C(F)(F)F)cc2)c2c(c1)C(=O)C=C(NCCN1CCCC1)C2=O`, for which the growth is 51.3%.
With `NCCCCCNc1noc(Cc2c[nH]c3cc(Br)ccc23)n1` the figure was 4.11% (active); with `COC(=O)C(Sc1ccc(Cl)cc1)C1SC(=S)N(Cc2ccccc2)C1=O` (stereo not given), 94.7%; with `O=[N+]([O-])c1ccc(/C=N\NC(=S)Nc2ccc(F)cc2)cc1`, 104% and 101%.
Regarding `O=C(/C=C/c1cccc(O)c1)c1cccc(-n2cc(-c3ccc(Cl)cc3)[nH]c2=O)c1`, the growth was 37.6%.
With `COc1cc(/C=C/C(=O)c2ccc(NC(=O)COc3cccc4cccnc34)cc2)cc(OC)c1OC` the figure was 75.6%.
On to `COc1cccc2cc(-c3nc(C4CCC(C(=O)O)CC4)n4ncnc(N)c34)[nH]c12` (stereo not given), for which the growth is -22.3% (active).
`CC[n+]1c(C)ccc2cc(C)ccc21`: the growth was 58.1%.
With `Cc1ccc(Sc2ccccc2N)cc1`, the growth was 81.2%.
On to `COc1cnccc1-c1nc2ccc3[nH]ncc3c2c2c1CCCC2`, for which the growth is 39.6%.
The value for `O=S(=O)(NCCCNc1nccc(-c2[nH]c(-c3ccccc3)nc2-c2ccc(Cl)c(O)c2)n1)c1cccc2ccccc12` was 36.7%; that for `CC(=O)ON1CCCC(P(=O)(OCOC(=O)C(C)(C)C)OCOC(=O)C(C)(C)C)C1=O` (stereo not given) was -21.2% (active); that for `Cn1c(N2N=C(c3ccc(Cl)cc3)CC2c2ccccc2)nc(-c2ccccc2)c(C#N)c1=O` (stereo not given) was 74%.
Regarding `COc1cc(/C=C/C(=O)c2ccc(Nc3ncnc4cc(OC)c(OC)cc34)cc2)cc(OC)c1`, the growth is 101%.
With `C/C(=C\CCc1ccsc1)CC/C=C(\C)CCCN1CCSCC1` the figure was 50.1%.
The value for `CC(C)CSc1nc(NN)c(C#N)c(-c2ccc(F)cc2)n1` was 85.2%.
With `C=C1C(=O)O[C@H]2[C@H]1CC/C(COC(=O)NCc1ccc(Cn3c(=O)sn(CCCI)c3=O)cc1)=C\CC[C@@]1(C)O[C@@H]21` the figure was -28.8% (active).
For the compound `COc1ccccc1-n1c(-c2cc(O)ccc2C)cn2c3c(=O)[nH]c(=O)n(C)c3nc12`, the growth was 92.3%.
With `Fc1cc2[nH]ncc2c2c3c(c(-c4cn[nH]c4C(F)(F)F)nc12)C1CCC3C1` (stereo not given), the growth was 11.5%.
Regarding `COc1ccc(/C=C/c2c(C(=O)/C=C/c3ccc(Cl)cc3)c(C)nc3ccccc23)cc1`, the growth is 34.7%.
Regarding `N=C(N)c1ccc(-c2ccc(-c3ccc(Cl)cn3)s2)cc1`, the growth is -28.2% (active).
